“And” between values parts separate entries of the source, which are not always exact repeats. Identical values can stand only once. Records with an inconclusive call do not appear. A call without a number means that no potency is given here. The source made the active and inactive calls. Calls come from the whole dose curve; as a rule, active = well fitted cell-killing curve with a large enough effect in the repeat runs; inconclusive = weak or mixed curves, or effect the other way; inactive = no such curve, though single readings can be large or run the other way.
test: qHTS assay to identify small molecule antagonists of the progesterone receptor (PR) signaling pathway - cell viability counter screen (AID 1346798); settings: PR-UAS-bla HEK293T viability, CellTiter-Glo luminescence, 16 h; series mostly up to 92.4 µM; note: nearly all actives have a fitted effect of over 50% in size
Source text: National Center for Advancing Translational Sciences [NCATS]
NIH Chemical Genomics Center [NCGC]
U.S. Environmental Protection Agency [EPA]
National Institutes of Environmental Health Sciences [NIEHS]
National Toxicology Program [NTP]
U.S. Food and Drug Administration [FDA]
Progesterone receptor (PR), a nuclear hormone receptor, plays an important role in development, metabolic homeostasis and reproduction. It is activated by the steroid hormone progesterone. Endocrine disrupting chemicals (EDCs) and their interactions with steroid hormone receptors like PR causes disruption of normal endocrine function. To identify the compounds that inhibit PR signaling, a PR-UAS-bla GripTite cell line i.e. PR-UAS-bla HEK293T (Invitrogen, Carlsbad, CA, USA) containing a beta-lactamase reporter gene under the control of an UAS response element was used to screen Tox21 10K compound library. The cytotoxicity of the Tox21 compound library against the PR-bla cell line was tested in parallel by measuring the cell viability using CellTiter-Glo assay in the same wells.
Tox21 Assay Protocol Summary:
PR-UAS-bla HEK293T cells were dispensed at 3,000 cells/4 uL of assay medium containing 2% charcoal stripped FBS per well into black wall/clear-bottom 1536-well plates using a Multidrop Combi (ThermoFisher Scientific, Waltham, MA) dispenser. After the assay plates were incubated at a 37C and 5% CO2 for 4 hr, 23 nL of compounds dissolved in DMSO, positive controls or DMSO only was transferred to the assay plate by a Pintool station (Kalypsys, San Diego, CA), followed by addition of 1 uL of R5020 in assay medium using a Flying Reagent Dispenser (FRD, Aurora Discovery, San Diego, CA). The plates were incubated at 37C and 5% CO2 for 16 hr. Then 1 uL of LiveBLAzer B/G FRET substrate was added using a Flying Reagent Dispenser, the plates were incubated at room temperature for 2 hours, and fluorescence intensity was measured by an Envision plate reader (PerkinElmer, Shelton, CT). For cell viability readout that measures cytotoxicity, 4 uL/well of CellTiter-Glo reagent was added into the assay plates using a FRD. After 30 min incubation at room temperature, the luminescence intensity in the plates was measured using a ViewLux (PerkinElmer) plate reader.
Potency is the fitted concentration of half-maximal effect.

Row | SMILES | Potency
1 | CCOCOCC | inactive
2 | CCCCCCCCCCCC(=O)N(CC)CC | inactive
3 | CCCC(C)CCC(C)=O (stereo not given) | inactive
4 | CNC(=O)c1cc(Oc2ccc(NC(=O)Nc3ccc(Cl)c(C(F)(F)F)c3)cc2)ccn1 | 33.5 µM (active)
5 | COC(=O)C1=C(C)NC(C)=C(C(=O)OCCCN2CCC(c3ccccc3)(c3ccccc3)CC2)C1c1cccc([N+](=O)[O-])c1 (stereo not given) | 18.8 µM (active)
6 | CCCCN(CCCC)CCC(O)c1cc2c(Cl)cc(Cl)cc2c2cc(C(F)(F)F)ccc12 (stereo not given) | inactive
7 | OCCCS | inactive
8 | CCN(CC)c1cccc(C)c1 | inactive
9 | CCCC(=O)OCC(COC(=O)CCC)OC(=O)CCC | inactive
10 | CC(C)(C)c1cc(CCC(=O)NCCCCCCNC(=O)CCc2cc(C(C)(C)C)c(O)c(C(C)(C)C)c2)cc(C(C)(C)C)c1O | inactive
11 | CC(=O)Nc1ccc(O)cc1 | inactive
12 | COc1cccc(O)c1 | inactive
13 | O=C(Oc1ccccc1)c1cccc(C(=O)Oc2ccccc2)c1 | 64.4 µM (active)
14 | CCOC(=O)COc1ccc(C)cc1 | inactive
15 | C[C@H]1O[C@@H](O[C@H]2[C@@H](O)C[C@H](O[C@H]3[C@@H](O)C[C@H](O[C@H]4CC[C@@]5(C)[C@H](CC[C@@H]6[C@@H]5C[C@@H](O)[C@]5(C)[C@@H](C7=CC(=O)OC7)CC[C@]65O)C4)O[C@@H]3C)O[C@@H]2C)C[C@H](O)[C@@H]1O | 86.4 nM (active) and 121 nM (active)
16 | CCCCCCCC/C=C\CCCCCCCC(=O)N(C)CC(=O)O | 68.6 µM (active)
17 | Cn1cccc1 | inactive
18 | CCCC(O)C(O)CO (stereo not given) | inactive
19 | CCC(C)(C)c1cc(O)c(C(C)(C)CC)cc1O | inactive
20 | c1cc2c3c(c1)ccc1cccc(c13)C2 | inactive

Row | SMILES | Potency
21 | CCc1ccc(C)nc1 | inactive
22 | C=CC(=O)OCCC#N | inactive
23 | CCC(C)c1cc([N+](=O)[O-])cc([N+](=O)[O-])c1OC(=O)OC(C)C (stereo not given) | inactive
24 | CCCCCCCOC(=O)c1ccc(O)cc1 | inactive
25 | CCCCCCCCCCCCCC[n+]1ccccc1 | 54.5 µM (active)
26 | CC(COC(=O)c1ccccc1)OC(=O)c1ccccc1 (stereo not given) | inactive
27 | Cn1cnc2ncnc(N)c21 | inactive
28 | CC1(C)C(=O)N(Br)C(=O)N1Br | inactive
29 | CC(C)(C)c1n[nH]c(=O)n(N)c1=O | inactive
30 | CCCC(CC)CCCCCCCN (stereo not given) | inactive
31 | COC(=O)[C@]1(C)CCC[C@@]2(C)[C@H]1CC=C1C=C(C(C)C)CC[C@@H]12 | inactive
32 | O=c1cccc[nH]1 | inactive
33 | Clc1ccc(C(Cn2ccnc2)OCc2c(Cl)cccc2Cl)c(Cl)c1 (stereo not given) | 5.96 µM (active)
34 | CC(C)(c1cc(Br)c(OCCO)c(Br)c1)c1cc(Br)c(OCCO)c(Br)c1 | 29.9 µM (active)
35 | Cc1c(-c2ccc(O)cc2)n(Cc2ccc(OCCN3CCCCCC3)cc2)c2ccc(O)cc12 | 33.5 µM (active)
36 | CCN(CC)c1ccc(N)cc1 | 44.5 µM (active)
37 | Clc1ccc(C(Cn2ccnc2)OCc2ccsc2Cl)c(Cl)c1 (stereo not given) | 6.68 µM (active)
38 | CC1=C(/C=C/C(C)=C/C=C/C(C)=C\C=O)C(C)(C)CCC1 | inactive
39 | CCCCCCCCCCCCCc1ccccc1 | inactive
40 | CCc1c(Br)c(Br)c(Br)c(Br)c1Br | inactive

— PubChem BioAssay (Tox21)
